# Hit rate of the full screen: of about 69,000 compounds, about 8,600 (12%) showed an effect of 50% or more. For the sample, strong results were picked, then their nearest neighbours and some compounds at random.
# Tested on: Plasmodium berghei
# Assay: Screen against P. berghei liver stage (PbLuc), transformed with Luciferase, at 10uM
# Format: functional, HepG2
# Conditions: tested at 10 uM
row,Compound,INHIBITION [%]
1,O=C(O)c1cc(S(=O)(=O)Nc2cc(F)cc(F)c2)cc2c1OCCO2,40
2,CC(NCc1ccc(OCC(N)=O)cc1)c1ccc(Cl)cc1Cl (stereo not given),32.2
3,O=C(N1CCCC1)N1CCC2(CC1)COCCN(Cc1cccnc1)C2,41.6
4,CC(C)COC1CCN(C(=O)c2cc3ccccc3c(=O)[nH]2)CC1,-1.55
5,C[C@@H]1CN(C(=O)c2cccn2C)C[C@]12CCN(c1ccsc1)C2=O,8.93
6,CCc1cc(=O)[nH]c(-n2nc(C3CC3)cc2NC(=O)C2CC2)n1,91
7,CCc1nc(C(=O)N2CC(C)CN(C)c3ccccc32)c[nH]1 (stereo not given),-15
8,CC(C)c1noc(CCNC(=O)N2CCC(O)(C(F)(F)F)C2)n1 (stereo not given),36.5
9,O=C(NCc1cnc2n1CCN(Cc1cccs1)C2)c1ccno1,12.2
10,CC(=O)N1CCC(N[C@@H]2CO[C@H](CNC(=O)c3cccs3)[C@H]2O)CC1,60.9
11,CCc1ccc(C(=O)N2CCCC(c3nn[nH]n3)C2)cc1 (stereo not given),67.4
12,CC(=O)N1CCC2(CCCN(C(=O)c3ccccc3)C2)C1 (stereo not given),22.2
13,CCOc1ccccc1CNC(=O)N1CCC(n2cncn2)CC1,63.5
14,c1cnc(N2CCC(c3csc(Nc4cnccn4)n3)CC2)nc1,76.7
15,CC1=Nc2c(c(=O)[nH]n2C(C)C)C(c2ccc3c(c2)OCCO3)S1 (stereo not given),-14.1
16,COc1ccccc1-c1ccc(C2CCCN(C(C)=O)C2)nc1 (stereo not given),19.4
17,Cn1nc(CO)c2c1CCN(c1ncnc3c1CCNCC3)C2,26.8
18,O=C(Cc1ccccc1)NCCNC(=O)c1scnc1Cl,46.2
19,CNC(=O)NC(=O)CSC(C)c1ccccc1F (stereo not given),55
20,O=c1cc(Cn2ccnc2)nc2n1CCCN(Cc1ccco1)C2,8.85
21,CC(C)N(Cc1ccccn1)C(=O)CN(C)C(=O)c1cccs1,12.3
22,Cc1nc(C(Cc2ccsc2)NC(=O)CCN2CCOCC2)sc1C (stereo not given),-11.95

row,Compound,INHIBITION [%]
1,CCc1ccc(C(=O)O)cc1S(=O)(=O)Nc1ccc2c(c1)OCCO2,28
2,Clc1ccccc1CCN1CCN(c2ccc3nncn3n2)CC1,72.8
3,Cc1nc(N2CCCOC(Cn3cccn3)C2)c2sccc2n1 (stereo not given),65.7
4,CCC(c1ccc(F)cc1F)N1CCN(CCO)CC1 (stereo not given),48.1
5,CN(Cc1ccc(N(C)C)cc1)C(=O)c1cc2c([nH]c1=O)CCCC2=O,-42.975
6,Cc1[nH]nc(CCC(=O)NCC2COc3ccccc3C2)c1C (stereo not given),13.7
7,CCOCc1ccccc1NC(=O)NCC(c1cnn(C)c1)N(C)C (stereo not given),2.91
8,O=C(Cc1ccccc1)C1CCCN(Cc2cncn2C2CCCC2)C1 (stereo not given),69
9,N#Cc1cccc(CN2CCO[C@@H]3CNC[C@@H]32)c1,16.9
10,Cc1ncsc1CN1C[C@H](C(=O)N2CCCO2)[C@@H]2CCO[C@@H]2C1,25.1
11,Cc1cc(C2CCCN2C(=O)NCc2ccccn2)on1 (stereo not given),48.5
12,Cn1ncc2c1C(COCC1CC1)CN(Cc1ccsc1)C2 (stereo not given),4.57
13,CN1C(=O)COc2ccc(C(=O)Cn3cnc4ccsc4c3=O)cc21,47.9
14,Cc1cc(NC(=O)NC2CCCc3c2cnn3CCO)n(C)n1 (stereo not given),-39.9
15,CCc1nnc(Nc2cc(C)nc(C3CN(C(C)=O)CCO3)c2)s1 (stereo not given),-4.25
16,Cc1nnc(NCC2(c3ccccc3)CCOCC2)c(C#N)c1C,6.67
17,Cc1cc(C(=O)N2CCCC(c3nc(C)no3)C2)on1 (stereo not given),20
18,CCc1ccc(O)c(C(=O)N2CCN(CC(=O)N(CC)CC)CC2)c1,56.6
19,c1cc2cc[nH]c2c(CC2CN(Cc3cncs3)C2)n1,-0.232
20,Cc1nnc(CN2CCCC2c2ccsc2)o1 (stereo not given),53.9
21,Cc1ccc(C(CNC(=O)Nc2cn[nH]c2)N2CCOCC2)o1 (stereo not given),-45.6
22,Cc1cccc2c1ccn2CC(=O)O,35

row,Compound,INHIBITION [%]
1,CCc1nc(NCCc2nc(C)c(C)s2)c2cnn(C)c2n1,27.6
2,CCOc1cc2c(cc1CN1CCC3(CCCNC3=O)C1)CCC2 (stereo not given),41.2
3,COc1c(C)cnc(CN2CCC(N(C)S(C)(=O)=O)CC2)c1C,-21.9
4,Cc1ccc(CN2CCc3c(CN4CCCC4)n[nH]c3C2)s1,26.5
5,Cc1ccc(CNCc2cccc3cn[nH]c23)c(OC2CCOC2)c1 (stereo not given),66
6,CN(C)C(c1ccccn1)C1CCC(CNC(=O)C2CC2)CC1 (stereo not given),-103
7,CCc1cc(NCCCNS(C)(=O)=O)nc(-c2ccccn2)n1,12.4
8,CCc1noc(CN2CCCN(C(C)=O)CC2)n1,25.6
9,CN(CC(=O)NCCc1ccccn1)C(=O)c1cccs1,11
10,COc1c(C(=O)NCc2cccnc2)nnn1Cc1ccccc1,2.69
11,CN(C)c1ncc(-c2cccc(F)c2)c(C2CNCCO2)n1 (stereo not given),8.72
12,COCCCNc1c(-c2ccccc2)c(=O)c1=O,25.3
13,CCc1nnc(S(=O)(=O)Cc2cc(Cl)c3c(c2)OCO3)n1C,24.8
14,COc1ccc(C2Nc3ccccc3N=C3CNC(=O)C32)cc1OC (stereo not given),10.4
15,O=C(NCC1CCOCC1)[C@H]1C[C@@H]2CCN(Cc3ccccc3)C[C@H]2O1,32.2
16,CN(C)C1CCCN(C(=O)NCc2ccccc2-n2cccn2)C1 (stereo not given),21.5
17,O=C(CCc1ccncc1)N1CCCC(N2CCNC2=O)C1 (stereo not given),37.9
18,CC1COCCN1C(=O)c1ccc(=O)n(CCOc2ccccc2)n1 (stereo not given),4.41
19,Cc1nc(C)n(C2CCCN(C(=O)CCCc3ccccn3)C2)n1 (stereo not given),-11.9
20,Cc1noc(C(C)N2CCN(CCC(=O)N3CCCCC3)CC2)n1 (stereo not given),17.4
21,Cc1nn(CC(=O)O)c(C)c1NS(=O)(=O)c1cccc2ccccc12,2.97

# Source: ChEMBL document CHEMBL4513216, “Probing the Open Global Health Chemical Diversity Library for Multistage-Active Starting Points for Next-Generation Antimalarials” (ACS Infect Dis, 2020)
